Assay outcomes deposited in PubChem by several laboratories.
EBI2 antag – blocks human EBI2 receptor beta-arrestin signaling | EBI2 beta-arrestin recruitment, luminescence, 7a,25-OHC stimulated | P32249 | 360,000 compounds, 0.81% hits | inhibition, % at 5 µM | AID 651636; in the data active = inhibition above about 38%;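 note: enzyme fragment complementation signal reports receptor beta-arrestin coupling in cells; 0% = agonist plus DMSO wells and 100% = wells without agonist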
Target sequence (P32249 whole entry, looked up, the tested form may be a part): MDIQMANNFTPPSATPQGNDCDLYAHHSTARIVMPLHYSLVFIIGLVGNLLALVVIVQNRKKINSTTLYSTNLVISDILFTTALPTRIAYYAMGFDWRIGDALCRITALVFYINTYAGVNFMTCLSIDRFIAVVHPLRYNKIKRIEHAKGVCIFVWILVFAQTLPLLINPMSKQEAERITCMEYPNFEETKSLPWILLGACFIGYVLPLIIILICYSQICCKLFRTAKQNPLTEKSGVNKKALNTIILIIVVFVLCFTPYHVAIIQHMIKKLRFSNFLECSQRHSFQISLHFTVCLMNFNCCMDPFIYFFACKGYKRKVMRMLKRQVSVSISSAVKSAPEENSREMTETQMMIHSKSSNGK
SKKanGAS inh – inhibitors of SKKanGAS S. pyogenes growth in kanamycin (SK-promoter or general growth effect); BacTiter-Glo, 6 h; inhibition, % at 7.5 µM; 300,000 compounds, 1.3% hits;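 active = mean replicate score, as percent of positive control median, at least 50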;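 note: strain carries kanamycin resistance gene driven by streptokinase promoter and grows in 40 µg/ml kanamycin; loss of luminescence reflects streptokinase promoter inhibition or plain growth inhibition; 0% = median of DMSO wells and 100% = positive control at its reference dose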
PfHsp90 set2 – reduces growth (ATP signal) of yeast expressing P. falciparum Hsp90; S. cerevisiae expressing PfHsp90, BacTiter-Glo ATP, 48 h; yeast lacking PDR1 and PDR3 efflux regulators; inhibition, % at 9.4 µM; 310,000 compounds, 0.32% hits; AID 504621;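 active = every replicate shows inhibition above about 80%, whatever the replicate mean, limit read from the data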;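 note: 0% = DMSO neutral controls and 100% = 20 µM radicicol positive controls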
TIM10 inh – inhibits growth of TIM10 yeast strain | S. cerevisiae TIM10 strain growth, BacTiter-Glo luminescence, 24 h | inhibition, % at 10 µM | 330,000 compounds, 1.4% hits | AID 463195;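 active = inhibition of 40% or more at the single tested concentration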;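 note: wild-type TIM10 isogenic control strain grown at permissive 25 °C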
tim23-1 inh – tim23-1 yeast growth inhibition. 330,000 compounds, 1.3% hits. AID 463212. S. cerevisiae tim23-1 growth, BacTiter-Glo luminescence, 24 h. inhibition, % at 20 µM;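 active = growth inhibition of the mutant yeast at or above 50%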;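 note: temperature-sensitive mutant grown at 25 °C; plate controls were DMSO-treated mutant yeast for no effect and medium wells lacking yeast for full effect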
tim10-1 inh – inhibits growth of tim10-1 mutant yeast; AID 463190; 330,000 compounds, 2.2% hits; S. cerevisiae tim10-1 ts strain growth, BacTiter-Glo, 24 h; inhibition, % at 20 µM;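 active = inhibition of at least 40%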;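 note: mutant grown at 25 °C; 0% = DMSO wells with yeast and 100% = wells holding no yeast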
EBI2 conf – EBI2 (human) antagonism, single concentration confirmation; shares compounds with EBI2 antag; EBI2 beta-arrestin luminescence, 7a,25-OHC antagonism; inhibition, % at 5 µM; 2,400 compounds, 29% hits;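 active = inhibition of at least 50%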
EBI2 agonist – counter-screen for EBI2 antagonists: EBI2 agonist activity. activation, % at 5 µM. shares compounds with EBI2 antag. EBI2-expressing cells, agonist mode, luminescence, 60 min; 0% vehicle, 100% 7α,25-dihydroxycholesterol control. AID 652000. 2,400 tested, under 10 active;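 active = activation of at least 50%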
bGal cs – beta-galactosidase inhibition counter-screen; purified beta-galactosidase, luminescent Galacton Star, 15 min; shares compounds with EBI2 antag; AID 652176; 2,400 compounds, 1% hits; inhibition, % at 5 µM;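 active = replicate-average signal at least 3 plate SD below neutral wells, shown as high inhibition, flagging enzyme-inhibiting false positives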;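 note: 0% = DMSO wells with enzyme and 100% = wells lacking enzyme; higher means stronger loss of beta-gal luminescence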
An asterisk follows results filed as active; . = no result given; ! = not active in a repeat. This is a sample that favours compounds with a hit; in the whole collection about 4.7% have one here.

SMILES	EBI2 antag	SKKanGAS inh	PfHsp90 set2	TIM10 inh	tim23-1 inh	tim10-1 inh	EBI2 conf	EBI2 agonist	bGal cs
Nc1nc(CSc2ccc(Cl)cc2)nc(N2CCCCC2)n1	44.3*	.	.	6.3	48.5	26.2	5.7	1.8	3.4
COc1ccc(C(C)=O)cc1COC(=O)C1CCN(C(=O)c2ccc(Cl)cc2)CC1	77.4*	.	-16.4	21.6	22.2	17.5	38.6	1.4	8.6
O=C(C[C@@H]1C/C=C/CCCC(=O)O[C@H](c2ccccc2)CNC1=O)N[C@H](CO)Cc1ccccc1	-12.9	.	-1.4	-1.7	13.3	9.2	.	.	.
COc1ccc(S(=O)(=O)N2CCCOC2CNC(=O)C(=O)NCCc2ccco2)cc1OC (stereo not drawn)	-3.4	10.7	-2.1	-0.8	15.7	12.8	.	.	.
O=C1CNC(=S)N1Cc1ccccc1Cl	2.7	5.0	-9.8	11.6	23.6	18.1	.	.	.
COc1ccc(C(=O)N2CCN(C(=O)c3ccc(-c4ccccc4)cc3)CC2)cc1OC	80.7*	-3.2	-23.2	10.9	4.2	15.8	49.2	0.2	11.2
COc1ccc(NC(=S)Nc2ccccc2)cc1	38.6*!	-1.5	0.0	-6.8	1.4	-2.7	9.4	2.8	7.1
CCOc1ccc(NC(=S)Nc2ccc(OCc3ccccc3)cc2)cc1	58.1*	2.6	11.8	4.9	3.3	10.4	35.9	0.2	-13.0
Cc1ccc(C(=O)N2CCC(C(=O)c3ccc(Cl)cc3)CC2)cc1	60.9*	-2.2	30.0	-6.7	28.9	9.1	40.6	0.7	12.2
COc1cccc(C(=O)N2CCN(C(=O)c3ccc(-c4ccccc4)cc3)CC2)c1OC	77.9*	-8.3	-35.9	6.5	19.2	27.3	48.3	0.8	10.4
CCCCN(C(=O)c1ccc2c(c1)OCO2)c1ccccc1	-1.8	6.2	4.8	16.1	9.4	17.9	.	.	.
C/C(N)=C(/C#N)C(=O)COC(=O)CCCNC(=O)c1ccc(Cl)cc1	4.1	15.3	6.6	1.1	1.8	6.7	.	.	.
COc1ccc([C@H]2CC(=O)C=C(c3ccc4ncccc4c3)C2)cc1	82.1*	.	13.7	-2.0	14.6	3.9	58.5*	0.2	8.0
COc1cccc(NC(=O)c2ccccc2N2C(=O)C3C4C=CC(C5CC45)C3C2=O)c1 (stereo not drawn)	-3.6	-0.9	3.1	7.6	15.5	5.2	.	.	.
CCCCOC(=O)c1ccc(NC(=O)CSC2=Nc3ccccc3C3CC=NN23)cc1 (stereo not drawn)	58.5*	5.3	-20.7	-8.6	-3.3	2.9	16.5	0.0	8.7
O=C(COC(=O)c1ccccc1NC(=O)c1ccco1)NCc1ccc2c(c1)OCO2	6.4	-0.8	12.5	-9.1	-32.5	-6.6	.	.	.
Cc1c(C(=O)NCCN2C(=O)S/C(=C\c3cccnc3)C2=O)cccc1[N+](=O)[O-]	1.6	-5.1	3.7	-7.8	31.3	22.3	.	.	.
Cc1ccc(-c2nc3ccc(C)cn3c2Cc2cccc(F)c2)cc1	43.0*	.	.	.	.	.	45.9	-1.7	-13.8
CCCCCNC(=O)c1cccc(S(=O)(=O)N2CC3(C)CC2CC(C)(C)C3)c1 (stereo not drawn)	8.6	10.3	10.3	6.7	43.7	29.3	.	.	.
O=C(NCCc1c[nH]c2ccccc12)C1CCCN(S(=O)(=O)c2ccccc2)C1 (stereo not drawn)	45.5*	-5.2	-5.6	3.3	14.0	16.5	40.2	-0.2	-15.5
CC1(C(=O)Nc2cccnc2)Cc2c(-c3cccc(C(F)(F)F)c3)ccnc2O1 (stereo not drawn)	3.3	.	.	.	.	.	.	.	.
Cc1cc(C)c(C)c(C(=O)CSc2nnc(-c3ccc4[nH]c(C)c(C)c4c3)o2)c1C	52.0*	2.0	-33.9	9.7	-5.2	2.4	55.9*	2.0	-2.8
Cc1cc2nc(-c3ccc(C#N)cc3)c(Cc3cccc(F)c3)n2c(C)c1Br	44.3*	.	.	.	.	.	42.9	-1.3	-16.4
Cc1ccc(/C=C/C(=O)c2ccc(C)cc2)cc1	61.1*	-9.7	.	-3.9	22.7	26.6	66.2*	2.3	2.2
FC(F)Oc1ccc(NC(=S)Nc2ccc3cn[nH]c3c2)cc1	53.2*	-9.3	3.8	0.0	33.7	27.8	47.4	0.2	-14.4
SMILES	EBI2 antag	SKKanGAS inh	PfHsp90 set2	TIM10 inh	tim23-1 inh	tim10-1 inh	EBI2 conf	EBI2 agonist	bGal cs
O=C(c1cc2ccccc2o1)N1CCN(Cc2ccc3c(c2)OCO3)CC1	70.2*	-10.6	15.6	-8.8	27.3	23.1	37.1	1.3	5.9
COc1cccc(C2=CC(=O)C[C@H](c3ccc(Cl)cc3)C2)c1	46.4*	.	-20.1	-2.5	33.9	-0.4	31.8	-0.1	11.5
CCOc1ccc(NC(=S)Nc2ccc(OC)cc2)cc1	75.5*	-0.1	-43.5	7.6	8.7	13.1	62.8*	-1.2	-14.7
COc1ccc(CCN2C(=O)C(Oc3ccccc3C)C2c2ccc3c(c2)OCO3)cc1 (stereo not drawn)	55.0*	6.9	1.0	6.4	-7.2	4.0	23.7	2.0	2.7
CN(NC(=S)Nc1ccc(OC(F)F)cc1)C(=S)Nc1ccc(OC(F)F)cc1	42.8*	0.3	-13.9	24.6	12.6	31.7	16.7	1.7	6.3
CCCn1nnc(NC(=O)c2cccc(Cl)c2)n1	-3.4	-2.0	-12.4	-3.9	7.0	11.9	.	.	.
C=C1C(=O)[C@]23C[C@H]1CC[C@H]2[C@]1(C)[C@@H](OC(C)=O)CC[C@@](C)(C(=O)OC)[C@H]1C[C@@H]3OC(C)=O	39.5	.	.	.	.	.	.	.	.
CCOc1ccccc1C(=O)N(Cc1ccc(C)o1)C1CCS(=O)(=O)C1 (stereo not drawn)	-7.9	0.8	-16.8	-8.2	6.7	13.0	.	.	.
CCc1nc(N)nc(N)c1-c1ccc(NCCN)c([N+](=O)[O-])c1	6.0	.	-4.0	.	.	.	.	.	.
CCc1ccc(N2CC(C(=O)Nc3cccc(C(=O)NC4CC4)c3)CC2=O)cc1 (stereo not drawn)	12.6	.	-8.1	2.6	1.4	14.7	.	.	.
COCCOC(=O)c1c(NC(=O)CNC2CCCc3ccccc32)sc(C(N)=O)c1C (stereo not drawn)	82.0*	0.1	-20.0	-22.0	-13.2	-8.0	42.0	-1.8	-6.1
